Results reported in PubChem BioAssay (NCI).
About 83,000 compounds went through this panel and 20% of them were active in at least one assay; those are over-represented in the sample as a whole.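 Cell lines were cultured in 96-well plates, exposed to a single compound concentration, and assessed for percent growth 48 hours later.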 The source made the active and inactive calls. How the source made its calls: active means growth percent below 10; inactive means the rest.

tested on: SF-295 CNS; test: NCI-60 one-dose screen, 48 h (100 = growth as untreated, 0 = no growth, -100 = all killed); conditions: 10 µM

SMILES | growth
CC(=O)OCC1CCCO1 (stereo unspecified) | 101% (inactive)
N#CCCc1ccc(O)cc1 | 97.8% (inactive)
Nc1ccc(N=Nc2ccc(S(=O)(=O)O)cc2)c2ccccc12 | 99.5% (inactive)
O=C1OC(=O)C2C1C1(Cl)C(Cl)=C(Cl)C2(Cl)C2C(=O)OC(=O)C21 (stereo unspecified) | 105% (inactive)
CCCCCCCCO | 108% (inactive)
O=c1[nH]nc(SC2CCCCC2)c(=O)[nH]1 | 118% (inactive)
Cc1cc(C(O)(c2ccc(Nc3ccccc3)cc2)c2ccc(Nc3ccc(S(=O)(=O)O)cc3)cc2)ccc1N (stereo unspecified) | 5.34% (active)
CCCNC(=O)c1ccc(S(N)(=O)=O)cc1 | 127% (inactive)
CN(C)c1ccc2oc(=O)c3ccccc3c2c1 | 102% (inactive)
Cc1ccc(CCCC(=O)O)c(C)c1 | 98.5% (inactive)
Oc1ccccc1-c1nnco1 | 112% (inactive)
COc1ccc(C(O)c2ccccc2)cc1 (stereo unspecified) | 102% (inactive)
FC(F)(F)c1ccc2c(c1)N(CCCN1CCN(C3CC3)CC1)c1ccccc1S2 | 3.21% (active)
CC(=O)NCc1cc(C)c(C)cc1C | 103% (inactive)
CCC(C)(O)c1ccc(C)cc1 (stereo unspecified) | 109% (inactive)
CC(C)(N)COS(=O)(=O)O | 101% (inactive)
Cc1cc(C)cc(NCCC#N)c1 | 103% (inactive)
O=C(O)CSCSCC(=O)O | 96.6% (inactive)
O/N=C/c1ccc(O)cc1O | 107% (inactive)

SMILES | growth
CCO/C=C1\SC(=S)N(c2cccc(C)c2)C1=O | 97% (inactive)
Cc1cc2ccccc2c(O)c1C#N | 116% (inactive)
O=C(O)/C=C/C(=O)NCc1ccccc1 | 98.1% (inactive)
Cc1cc2nc(CO)[nH]c2cc1C | 121% (inactive)
C=CCNc1ccccc1 | 138% (inactive)
NC(=O)NC(=O)c1ccc(Cl)cc1 | 112% (inactive)
CCOc1ccc(I)cc1 | 113% (inactive)
CC(C)C(C#N)(C(C)C)C(C)C | 103% (inactive)
CCCCOC(OCCCC)c1ccccc1 | 111% (inactive)
NC(=O)c1ccc(N=C(N)N=C(N)N)cc1 | 96.8% (inactive)
CCOc1ccccc1/C=N/Nc1nc2ccccc2o1 | 108% (inactive)
CO[C@H]1C[C@@H]2CC[C@@H](C)[C@@](O)(O2)C(=O)C(=O)N2CCCC[C@H]2C(=O)O[C@H]([C@H](C)C[C@@H]2CC[C@@H](O)[C@H](OC)C2)CC(=O)[C@H](C)C=C(C)[C@@H](O)[C@@H](OC)C(=O)[C@H](C)C[C@H](C)/C=C/C=C/C=C1C | 23% (inactive)
O=C(NCCNC(=O)c1ccc(Cl)cc1Cl)c1ccc(Cl)cc1Cl | 82.7% (inactive)
COC(=O)/C=C/C(=O)NC(N)=O | 95.2% (inactive)
Cc1ccc(O)c(C(=O)c2ccccc2)c1 | 106% (inactive)
CN(C)c1ccc(C(c2ccc(O)cc2)c2ccc(N(C)C)cc2)cc1 | 103% (inactive)
Nc1ccc(N)c([N+](=O)[O-])c1 | 108% (inactive)
CCOC(=O)c1[nH]c(C)c(C(C)=O)c1C | 92.6% (inactive)
CC(C)C1CCCCC1O (stereo unspecified) | 111% (inactive)

tested on: SF-539 CNS; test: as above; conditions: 10 µM

SMILES | growth
CC(=O)OCC1CCCO1 (stereo unspecified) | 114% (inactive)
N#CCCc1ccc(O)cc1 | 99.4% (inactive)
Nc1ccc(N=Nc2ccc(S(=O)(=O)O)cc2)c2ccccc12 | 103% (inactive)
O=C1OC(=O)C2C1C1(Cl)C(Cl)=C(Cl)C2(Cl)C2C(=O)OC(=O)C21 (stereo unspecified) | 98.8% (inactive)
CCCCCCCCO | 97.4% (inactive)
O=c1[nH]nc(SC2CCCCC2)c(=O)[nH]1 | 99% (inactive)
Cc1cc(C(O)(c2ccc(Nc3ccccc3)cc2)c2ccc(Nc3ccc(S(=O)(=O)O)cc3)cc2)ccc1N (stereo unspecified) | -63.9% (active)
CCCNC(=O)c1ccc(S(N)(=O)=O)cc1 | 97.8% (inactive)
CN(C)c1ccc2oc(=O)c3ccccc3c2c1 | 80.4% (inactive)
Cc1ccc(CCCC(=O)O)c(C)c1 | 96.5% (inactive)
Oc1ccccc1-c1nnco1 | 89.9% (inactive)
COc1ccc(C(O)c2ccccc2)cc1 (stereo unspecified) | 102% (inactive)
FC(F)(F)c1ccc2c(c1)N(CCCN1CCN(C3CC3)CC1)c1ccccc1S2 | 94.2% (inactive)
CC(=O)NCc1cc(C)c(C)cc1C | 102% (inactive)
CCC(C)(O)c1ccc(C)cc1 (stereo unspecified) | 103% (inactive)
CC(C)(N)COS(=O)(=O)O | 99.3% (inactive)
Cc1cc(C)cc(NCCC#N)c1 | 104% (inactive)
O=C(O)CSCSCC(=O)O | 98.3% (inactive)
O/N=C/c1ccc(O)cc1O | 104% (inactive)

SMILES | growth
CCO/C=C1\SC(=S)N(c2cccc(C)c2)C1=O | 97.8% (inactive)
Cc1cc2ccccc2c(O)c1C#N | 110% (inactive)
O=C(O)/C=C/C(=O)NCc1ccccc1 | 95.7% (inactive)
Cc1cc2nc(CO)[nH]c2cc1C | 107% (inactive)
C=CCNc1ccccc1 | 104% (inactive)
NC(=O)NC(=O)c1ccc(Cl)cc1 | 104% (inactive)
CCOc1ccc(I)cc1 | 97.8% (inactive)
CC(C)C(C#N)(C(C)C)C(C)C | 104% (inactive)
CCCCOC(OCCCC)c1ccccc1 | 91.8% (inactive)
NC(=O)c1ccc(N=C(N)N=C(N)N)cc1 | 96.8% (inactive)
CCOc1ccccc1/C=N/Nc1nc2ccccc2o1 | 104% (inactive)
CO[C@H]1C[C@@H]2CC[C@@H](C)[C@@](O)(O2)C(=O)C(=O)N2CCCC[C@H]2C(=O)O[C@H]([C@H](C)C[C@@H]2CC[C@@H](O)[C@H](OC)C2)CC(=O)[C@H](C)C=C(C)[C@@H](O)[C@@H](OC)C(=O)[C@H](C)C[C@H](C)/C=C/C=C/C=C1C | 30.4% (inactive)
O=C(NCCNC(=O)c1ccc(Cl)cc1Cl)c1ccc(Cl)cc1Cl | 96.5% (inactive)
COC(=O)/C=C/C(=O)NC(N)=O | 96.8% (inactive)
Cc1ccc(O)c(C(=O)c2ccccc2)c1 | 101% (inactive)
CN(C)c1ccc(C(c2ccc(O)cc2)c2ccc(N(C)C)cc2)cc1 | 104% (inactive)
Nc1ccc(N)c([N+](=O)[O-])c1 | 94.9% (inactive)
CCOC(=O)c1[nH]c(C)c(C(C)=O)c1C | 92.6% (inactive)
CC(C)C1CCCCC1O (stereo unspecified) | 101% (inactive)
